Here are results for 38 compounds from PubChem BioAssay (EPA / NIEHS).

Calls of active or inactive are those of the source. The calls were made as follows: active = hit-call score of the fitted dose curve at least 0.9, where 1 is the maximum; inactive = score below 0.9.

Sequence of Hepatocyte nuclear factor 3-beta (Homo sapiens) (Q9Y261 whole entry, looked up): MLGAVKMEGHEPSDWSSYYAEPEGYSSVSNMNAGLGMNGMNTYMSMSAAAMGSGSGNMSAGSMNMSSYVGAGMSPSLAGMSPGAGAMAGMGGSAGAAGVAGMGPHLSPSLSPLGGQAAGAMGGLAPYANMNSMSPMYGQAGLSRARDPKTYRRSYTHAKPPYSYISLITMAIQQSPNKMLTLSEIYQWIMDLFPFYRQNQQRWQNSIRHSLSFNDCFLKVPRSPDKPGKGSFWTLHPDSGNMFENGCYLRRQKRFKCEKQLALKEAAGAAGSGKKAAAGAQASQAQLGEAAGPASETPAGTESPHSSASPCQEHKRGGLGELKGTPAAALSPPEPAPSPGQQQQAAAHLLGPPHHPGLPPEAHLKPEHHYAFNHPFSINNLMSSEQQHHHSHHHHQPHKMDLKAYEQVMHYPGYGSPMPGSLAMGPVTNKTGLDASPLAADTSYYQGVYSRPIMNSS

System in one assay: not listed separately
Briefly: ATG_ERE_CIS: Attagene CIS-FACTORIAL HepG2 Assay for Estrogen Response Element (ERE) (AID 2282940). Conditions: HepG2 ERE cis-reporter, Attagene RNA transcript; actives raise or lower the signal. Summed up:
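After a 24 h chemical treatment, RNA from reporter-transfected HepG2 cells is reverse-transcribed, PCR-amplified and fluorescently labelled. Fragments separated by capillary electrophoresis give reporter signal; DMSO serves as negative control.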
As to `CCOCCOCC`, the call was inactive.
The same measure, in the same setting: the result for `O=CC(F)(F)C(F)(F)C(F)(F)F` reads “inactive”.
Same read-out and setting: the result for `OCCN1CN(CCO)CN(CCO)C1` reads “inactive”.
On to `C=Cc1ccc(O)c(OC)c1`, for which the result was inactive.
For `Cc1ccc(C(=O)c2ccccc2)cc1`, the AC50 was 27.2 µM (active).
With `CC(C)(O)C(=O)c1ccccc1`, the result was inactive.
Same read-out and setting: the result for `CN(CCO)S(=O)(=O)C(F)(F)C(F)(F)C(F)(F)C(F)(F)C(F)(F)C(F)(F)C(F)(F)C(F)(F)F` reads “inactive”.

System in the next assay: not listed separately
The assay can be described thus: ATG_Ets_CIS: Attagene CIS-FACTORIAL HepG2 Assay for human Erythroblast Transformation Specific (ETS) (AID 2282941). Conditions: HepG2 ETS cis-reporter transcription; AC50: actives raise or lower the signal unless noted; outcome: actives raise or lower the signal unless noted. Summed up: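 Bidirectional fit versus DMSO of reporter mRNA signal, detected by RT-PCR and capillary electrophoresis in HepG2 cells transiently transfected with cis-element reporters and dosed 24 h.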
Consider `CS(=O)(=O)c1ccc([C@@H](CC2CCCC2)C(=O)Nc2cnccn2)cc1Cl`, for which the call was inactive.
The same measure, in the same setting: the entry for `FC(F)(F)N1C(F)(F)C(F)(F)OC(F)(F)C1(F)F` is “inactive”.
On to `C=COC(=O)C(C)(C)CCCCCC`, for which the call was inactive.
Same read-out and setting: the entry for `FCOC(C(F)(F)F)C(F)(F)F` is “inactive”; for `COc1ccc(C#N)cc1` it is “inactive”.
Same read-out and setting: the entry for `O=C(F)C(F)(F)C(F)(F)C(F)(F)C(F)F` is “inactive”.
As for `CCCCCCCCCCCC[N+](C)(C)CCCCCCCCCCCC`, the AC50 is 36.3 µM (active).
Consider `Cc1ccccc1OCC(=O)O`, for which the compound was classed as inactive.
Still for that read-out and setting: the entry for `O=C(Nc1cccc([N+](=O)[O-])c1)c1cc2ccccc2cc1O` is “inactive”; for `O=C(F)C(F)(F)C(F)(F)C(F)(F)C(=O)F` it is “inactive”.
The same measure, in the same setting: the result for `NS(=O)(=O)O` reads “inactive”; that for `CCCCC=O`, “inactive”.
The same measure, in the same setting: the entry for `O=C(O)C(=O)O` is “inactive”; for `CCOCCOCC` it is “inactive”; for `Cc1ccc(C(=O)c2ccccc2)cc1` it is “inactive”.
As for `CCCC=O`, the result was inactive.
`O=S(=O)(O)c1ccc2cc(O)ccc2c1`: the result was inactive.
Same read-out and setting: the result for `O=C1NS(=O)(=O)c2ccccc21` reads “inactive”; that for `CC(C)(O)C(=O)c1ccccc1`, “inactive”.
Turning to `CN(CCO)S(=O)(=O)C(F)(F)C(F)(F)C(F)(F)C(F)(F)C(F)(F)C(F)(F)C(F)(F)C(F)(F)F`, the compound was called inactive.

A further assay concerns the target Hepatocyte nuclear factor 3-beta (Homo sapiens) (UniProt Q9Y261). Briefly: ATG_FoxA2_CIS: Attagene CIS-FACTORIAL HepG2 Assay for human Forkhead box A2 (FOXA2) (AID 2282942). Conditions: HepG2 cis-reporter transcription factor activity, 24 h; actives raise or lower the signal. Summed up:
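In transiently transfected human HepG2 cells, promoter-driven reporter mRNA levels after 24 h chemical exposure are determined via RT-PCR with capillary electrophoresis. DMSO serves as baseline for bidirectional fitting.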
As for `CCCCCc1ccc(O)cc1`, the compound was classed as inactive.
Still for that read-out and setting: the entry for `Oc1cc2ccccc2cc1O` is “inactive”; for `CS(=O)(=O)c1ccc([C@@H](CC2CCCC2)C(=O)Nc2cnccn2)cc1Cl` it is “inactive”; for `O=C(c1cc(O)c(O)c(O)c1)c1ccc(O)c(O)c1O` it is “inactive”.
For `CCCCCCCCCCCC(=O)NCCCN(C)C`, the outcome was inactive.
On the same count and under the same terms, the entry for `CCCCCCc1ccc(N)cc1` is “inactive”.
On the same count and under the same terms, the result for `FC(F)(F)C(F)(F)C(F)(F)C(F)(F)I` reads “inactive”.
Still for that read-out and setting: the entry for `C=CC(=O)OCCC(F)(F)C(F)(F)C(F)(F)C(F)(F)C(F)(F)C(F)(F)F` is “inactive”; for `CN(C)CCOC(c1ccccc1)c1ccccc1` it is “inactive”.
Take `Nc1ccn([C@@H]2O[C@H](CO)[C@@H](O)C2O)c(=O)n1` (some centres undefined): the compound was classed as inactive.
As for `NNC(=O)CCCCC(=O)NN`, the result was inactive.
The same measure, in the same setting: the result for `COC(O)c1ccccc1` (centres undefined) reads “inactive”; that for `O=S(=O)(c1ccc(OCc2ccccc2)cc1)c1ccccc1O`, “inactive”; that for `NS(=O)(=O)O`, “inactive”.
As to `CCCCC=O`, the call was inactive.
On the same count and under the same terms, the entry for `O=C(O)C(=O)O` is “inactive”; for `O=CC(F)(F)C(F)(F)C(F)(F)F` it is “inactive”; for `OCCN1CN(CCO)CN(CCO)C1` it is “inactive”.
For the compound `C=Cc1ccc(O)c(OC)c1`, the call was inactive.
On the same count and under the same terms, the result for `CCCC=O` reads “inactive”.
Same read-out and setting: the entry for `O=S(=O)(O)c1ccc2cc(O)ccc2c1` is “inactive”; for `O=C1NS(=O)(=O)c2ccccc21` it is “inactive”.

System in another assay: not listed separately
The assay can be described thus: ATG_FoxO_CIS: Attagene CIS-FACTORIAL HepG2 Assay for human Forkhead box O (FoxO) (AID 2282943). Conditions: HepG2 Attagene cis-reporter, FoxO element, mRNA; actives raise or lower the signal. Summed up:
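Endogenous transcription factor activity read from multiplexed cis-promoter reporter transcripts in transiently transfected HepG2, 24 h after dosing. Reporter RNA measured via RT-PCR plus capillary electrophoresis of FAM-labeled products; gain or loss relative to DMSO.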
Turning to `NC(C(F)(F)F)C(F)(F)F`, the result was inactive.
For `Oc1cc2ccccc2cc1O`, the outcome was inactive.
With `CS(=O)(=O)c1ccc([C@@H](CC2CCCC2)C(=O)Nc2cnccn2)cc1Cl`, the AC50 is 152 µM (active).
With `O=C(C=C(O)C(F)(F)F)C(F)(F)F`, the outcome was inactive.
With `C=COC(=O)C(C)(C)CCCCCC`, the call was inactive.
`O=C(c1cc(O)c(O)c(O)c1)c1ccc(O)c(O)c1O`: the result was inactive.
Same read-out and setting: the result for `FCOC(C(F)(F)F)C(F)(F)F` reads “inactive”.
The same measure, in the same setting: the result for `CCCCCCc1ccc(N)cc1` reads “inactive”; that for `FC(F)(F)C(F)(F)C(F)(F)C(F)(F)I`, “inactive”.
The same measure, in the same setting: the result for `C=CC(=O)OCCC(F)(F)C(F)(F)C(F)(F)C(F)(F)C(F)(F)C(F)(F)F` reads “inactive”; that for `O=C(F)C(F)(F)C(F)(F)C(F)(F)C(F)F`, “inactive”.
In the case of `CN(C)CCOC(c1ccccc1)c1ccccc1`, the outcome was inactive.
The same measure, in the same setting: the entry for `NNC(=O)CCCCC(=O)NN` is “inactive”; for `O=C(Nc1cccc([N+](=O)[O-])c1)c1cc2ccccc2cc1O` it is “inactive”; for `Brc1ccc(Oc2ccc(Br)cc2Br)cc1` it is “inactive”.
For the compound `O=S(=O)(c1ccc(OCc2ccccc2)cc1)c1ccccc1O`, the AC50 is 50.8 µM (active).
For `O=C(F)C(F)(F)C(F)(F)C(F)(F)C(=O)F`, the result was inactive.
As to `NS(=O)(=O)O`, the compound was classed as inactive.
Consider `CCCCC=O`, for which the compound was called inactive.
Still for that read-out and setting: the entry for `O=C(O)C(=O)O` is “inactive”; for `O=CC(F)(F)C(F)(F)C(F)(F)F` it is “inactive”; for `C=Cc1ccc(O)c(OC)c1` it is “inactive”.
For `Cc1ccc(C(=O)c2ccccc2)cc1`, the outcome was inactive.
Still for that read-out and setting: the result for `CCCC=O` reads “inactive”; that for `O=S(=O)(O)c1ccc2cc(O)ccc2c1`, “inactive”.
Still for that read-out and setting: the entry for `O=C1NS(=O)(=O)c2ccccc21` is “inactive”; for `CC(C)(O)C(=O)c1ccccc1` it is “inactive”.

System in a further assay: not listed separately
Briefly: ATG_GATA_CIS: Attagene CIS-FACTORIAL HepG2 Assay for human GATA Binding Protein (AID 2282944). Conditions: HepG2 GATA cis-element reporter, Attagene multiplex mRNA; actives raise or lower the signal. The gist of the method: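 Cells: HepG2, transiently transfected with cis-regulated reporter transcription units. Exposure: 24 h. Detection: RT-PCR plus capillary electrophoresis of FAM-labeled fragments. Analysis: bidirectional, DMSO as baseline.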
As to `CCCCCc1ccc(O)cc1`, the compound was classed as inactive.
Still for that read-out and setting: the result for `NC(C(F)(F)F)C(F)(F)F` reads “inactive”.
Same read-out and setting: the result for `Oc1cc2ccccc2cc1O` reads “inactive”; that for `CS(=O)(=O)c1ccc([C@@H](CC2CCCC2)C(=O)Nc2cnccn2)cc1Cl`, “inactive”.
In the case of `FC(F)(F)N1C(F)(F)C(F)(F)OC(F)(F)C1(F)F`, the compound was called inactive.
On the same count and under the same terms, the entry for `O=C(C=C(O)C(F)(F)F)C(F)(F)F` is “inactive”; for `C=COC(=O)C(C)(C)CCCCCC` it is “inactive”.
Same read-out and setting: the entry for `O=C(c1cc(O)c(O)c(O)c1)c1ccc(O)c(O)c1O` is “inactive”.
Turning to `CCCCCCCCCCCC(=O)NCCCN(C)C`, the AC50 was 17.2 µM (active).
Turning to `FCOC(C(F)(F)F)C(F)(F)F`, the compound was called inactive.
On to `CCCCCCc1ccc(N)cc1`, for which the result was inactive.
On to `FC(F)(F)C(F)(F)C(F)(F)C(F)(F)I`, for which the outcome was inactive.
On the same count and under the same terms, the result for `COc1ccc(C#N)cc1` reads “inactive”; that for `C=CC(=O)OCCC(F)(F)C(F)(F)C(F)(F)C(F)(F)C(F)(F)C(F)(F)F`, “inactive”.
As for `O=C(F)C(F)(F)C(F)(F)C(F)(F)C(F)F`, the call was inactive.
Still for that read-out and setting: the entry for `CN(C)CCOC(c1ccccc1)c1ccccc1` is “inactive”; for `Nc1ccn([C@@H]2O[C@H](CO)[C@@H](O)C2O)c(=O)n1` (some centres undefined) it is “inactive”.
As for `NNC(=O)CCCCC(=O)NN`, the call was inactive.
Still for that read-out and setting: the result for `COC(O)c1ccccc1` (centres undefined) reads “inactive”; that for `CCCCCCCCCCCC[N+](C)(C)CCCCCCCCCCCC`, “inactive”; that for `Cc1ccccc1OCC(=O)O`, “inactive”.
On the same count and under the same terms, the entry for `O=C(Nc1cccc([N+](=O)[O-])c1)c1cc2ccccc2cc1O` is “inactive”.
Still for that read-out and setting: the entry for `Brc1ccc(Oc2ccc(Br)cc2Br)cc1` is “inactive”.
For `O=S(=O)(c1ccc(OCc2ccccc2)cc1)c1ccccc1O`, the AC50 is 55.4 µM (active).
On to `O=C(F)C(F)(F)C(F)(F)C(F)(F)C(=O)F`, for which the result was inactive.
On the same count and under the same terms, the entry for `NS(=O)(=O)O` is “inactive”; for `CCCCC=O` it is “inactive”; for `O=C(O)C(=O)O` it is “inactive”.
Still for that read-out and setting: the result for `CCOCCOCC` reads “inactive”; that for `O=CC(F)(F)C(F)(F)C(F)(F)F`, “inactive”; that for `OCCN1CN(CCO)CN(CCO)C1`, “inactive”.
The same measure, in the same setting: the entry for `C=Cc1ccc(O)c(OC)c1` is “inactive”.
For `Cc1ccc(C(=O)c2ccccc2)cc1`, the call was inactive.
As for `CCCC=O`, the result was inactive.
Turning to `O=S(=O)(O)c1ccc2cc(O)ccc2c1`, the call was inactive.
For the compound `O=C1NS(=O)(=O)c2ccccc21`, the result was inactive.
Take `CC(C)(O)C(=O)c1ccccc1`: the compound was classed as inactive.
The same measure, in the same setting: the entry for `CN(CCO)S(=O)(=O)C(F)(F)C(F)(F)C(F)(F)C(F)(F)C(F)(F)C(F)(F)C(F)(F)C(F)(F)F` is “inactive”.
